38 compounds from PubChem BioAssay (EPA / NIEHS) can be followed below.

Molecules are shown by their SMILES. Where a structure was tested more than once in an assay, its records may differ in their call. Calls of active or inactive are those of the source. The calls were made as follows: active = hit-call score of the fitted dose curve at least 0.9, where 1 is the maximum; inactive = score below 0.9.

Read-out in the assay: Vascular cell adhesion molecule 1 (VCAM1), VCAM1 (gene 7412)
The assay is described as follows: BSK_LPS_VCAM1: BioMAP Diversity Plus: LPS Assay for Vascular cell adhesion molecule 1 (VCAM1) Biomarker Activity (AID 2283086). The note with it: primary human HUVEC with PBMC; actives raise or lower the signal. As for the experimental part: BSK_LPS is a cell-based, multiplexed-readout assay that uses umbilical vein endothelium and peripheral blood mononuclear cells, a human vascular primary cell co-culture, with measurements taken at 24 hours after chemical dosing in a 96-well plate.BSK_LPS_VCAM1 is an assay component measured in the BSK_LPS assay. It measures VCAM-1 antibody related to regulation of gene expression using ELISA technology.Data from the assay component BSK_LPS_VCAM1 was analyzed into 1 assay endpoint. This assay endpoint, BSK_LPS_VCAM1, was analyzed with bidirectional fitting relative to DMSO as the negative control and baseline of activity. Using a type of binding reporter, gain or loss-of-signal activity can be used to understand changes in the signaling as they relate to the gene VCAM1. Furthermore, this assay endpoint can be referred to as a primary readout, because this assay has produced multiple assay endpoints where this one serves a signaling function. To generalize the intended target to other relatable targets, this assay endpoint is annotated to the cell adhesion molecules intended target family, where the subfamily is Immunoglobulin CAM.
The levels of cell surface (or secreted, indicated by the prefix "s") biomarker endpoints were measured by ELISA. Overt cytotoxicity to cells in confluent adherent cultures (all systems other than the BT system) was assessed by measuring total protein levels using sulforhodamine B (SRB) staining in parallel cultures at the time of biomarker measurements, indicated as SRB endpoints. For proliferation assays for adherent cell types, individual cell types are cultured at sub-confluence and relative cell numbers quantified by SRB staining at time points optimized for each system (48 h: 3C and CASM3C systems; 72 h: BT and HDF3CGF systems; 96 h: SAg system). SRB was performed by staining cells with 0.1% SRB after fixation with 10% TCA and reading wells at 560 nm.Viability and proliferation of PBMC (T cells) was quantified by Alamar Blue reduction for the SAg and BT systems. For PBMC viability (referred to as PBMC Cytotoxicity within the assay endpoint names), cells were plated (75,000/well in a 96-well plate) and then chemical samples added for 1 h before addition of activators, SEB and TSST-1 (20 ng/mL final concentration each). Cells were incubated for 90 h. Then, Alamar Blue (20 uL/well) (Invitrogen, Cat DAL1100) was added for 6 h, and the plates were read with a fluorescence microplate reader at 546/580 nm (excitation/emission). For PBMC proliferation, cells were plated and activated as above but incubated for only 16 h prior to addition of Alamar Blue. Plates were read after 6 h.
Take `Cc1ccccc1N`: the outcome was inactive.
On to `CC(C)c1ccc(CO)cc1`, for which the outcome was inactive.
On the same count and under the same terms, the value for `CCC(=O)C(CC(C)N(C)C)(c1ccccc1)c1ccccc1` (stereo not given) was “inactive”; that for `CC(=O)OC(c1ccccc1)C(Cl)(Cl)Cl` (stereo not given) was “inactive”; that for `ClCC(Cl)CCl` was “inactive”.
Usually AC50 stands for the concentration at which the activity in the assay is half-maximal. Regarding `C(=NC1CCCCC1)=NC1CCCCC1`, the AC50 is 30.4 µM (active).
As for `CCSC(C)CC1CC(=O)C(C(CC)=NOC/C=C/Cl)=C(O)C1` (stereo not given), the outcome was inactive.
In the case of `CCOC(=O)/C=C(C)/C=C/C[C@@H](C)CCCC(C)C`, the concentration at half-maximal activity (AC50) is 25.7 µM (active).
For `O=[N+]([O-])c1ccc(O)c([N+](=O)[O-])c1`, the result was inactive.
`CCOP(=S)(OCC)SCCS(=O)(=O)CC`: the outcome was inactive.
For the compound `COc1cc(-c2ccc(N)c(OC)c2)ccc1N`, the outcome was inactive and the concentration at half-maximal activity (AC50) was 23.9 µM (active).
As for `COP(=S)(OC)Oc1ccc(S(=O)(=O)N(C)C)cc1`, the outcome was inactive.
For `CC(=O)C(Cl)C(=O)N(C)C` (stereo not given), the AC50 is 20 µM (active).
Regarding `ClC1=C(Cl)[C@]2(Cl)[C@H]3[C@H]([C@H]4C=C[C@H]3C4)[C@@]1(Cl)C2(Cl)Cl`, the result was inactive.
`CCCCC(CC)CO[N+](=O)[O-]` (stereo not given): the outcome was inactive.
`CCCCCCCCC(=O)NCc1ccc(O)c(OC)c1`: the outcome was inactive.
In the case of `CCN1CCC2(CC1)COc1cc3c(cc12)N(C(=O)c1ccc(-c2ccc(-c4nnc(C)o4)cc2C)cc1)CC3`, the AC50 is 22.6 µM (active).
In the case of `O=C(O)CCC(F)(C(F)(F)F)C(F)(F)F`, the result was inactive.
Take `CC(C)(C)c1cc(O)ccc1O`: the half-maximal activity concentration (AC50) is 8.15 µM (active).
For the compound `O=C(O)C(F)(F)C(F)(F)C(F)(F)C(F)(F)C(F)(F)C(F)(F)C(F)(F)C(F)(F)C(F)(F)C(F)(F)F`, the AC50 was 29.6 µM (active) and the outcome was inactive.
As to `Cn1sc(Cl)cc1=O`, the AC50 was 29.3 µM (active).
Consider `CC12CC1(C)C(=O)N(c1cc(Cl)cc(Cl)c1)C2=O` (stereo not given), for which the outcome was inactive.
Turning to `ClC(Cl)=C(Cl)C(Cl)=C(Cl)Cl`, the concentration at half-maximal activity (AC50) was 31.4 µM (active).
On to `Nc1ccc(-c2ccc(N)c(Cl)c2)cc1Cl`, for which the AC50 is 1.85 µM (active).
Still for that read-out and setting: the value for `O=C(OC1CCCCC1)c1ccccc1C(=O)OC1CCCCC1` was 20.9 µM (active); that for `CCCCCCCCc1ccc(O)cc1` was 30.5 µM (active).
`Nc1ncc([N+](=O)[O-])s1`: the result was inactive.
In the case of `BrCCBr`, the result was inactive.
For `NC(=S)Nc1ccccc1`, the outcome was inactive.
With `O=C1C2(Cl)C3(Cl)C4(Cl)C(Cl)(Cl)C5(Cl)C3(Cl)C1(Cl)C5(Cl)C24Cl` (stereo not given), the AC50 was 9.63 µM (active).
As to `COP(=S)(OC)Oc1ccc(Sc2ccc(OP(=S)(OC)OC)cc2)cc1`, the outcome was inactive.
Take `COC(=O)c1sccc1S(=O)(=O)NC(=O)Nc1nc(C)nc(OC)n1`: the outcome was inactive.
Regarding `CCNc1nc(NC(C)(C)C)nc(SC)n1`, the result was inactive.
As for `CC(C)(OO)c1ccccc1`, the outcome was inactive.
As for `C=C(C)C(=O)[O][Sn]([CH2]CCC)([CH2]CCC)[CH2]CCC`, the concentration at half-maximal activity (AC50) is 0.148 µM (active).
Turning to `COP(=S)(OC)Oc1c(Cl)cc(C)cc1Cl`, the AC50 is 13.8 µM (active).
Turning to `CCOP(=S)(OCC)SCSP(=S)(OCC)OCC`, the result was inactive.
For `C[C@@H]1C[C@@H]([C@H](O)CC2CC(=O)NC(=O)C2)C(=O)[C@@H](C)C1`, the half-maximal activity concentration (AC50) is 9.45 µM (active).
